Results filed as inconclusive are left out. Active and inactive are the calls of the source. Unless noted, calls follow the shape of the dose curve; as a rule, active = well fitted curve in the direction sought with a large enough effect; inconclusive = small, poorly fitted or top-dose-only effect, or another doubt; inactive = no such curve, though single readings can be large; an effect the other way counts as inactive or inconclusive.

In assay [1] the target is ATP-dependent 6-phosphofructokinase (Trypanosoma brucei brucei) (UniProt O15648). The experiment in a line: qHTS Assay to Find Inhibitors of T. brucei phosphofructokinase: hit validation (AID 492961).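 Also: luminescence reports ADP formed as PFK phosphorylates fructose-6-phosphate with ATP.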 The note with it: T. brucei PFK, ADP-Glo luminescence; series mostly up to 51.4 µM. The method, boiled down: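 In this biochemical qHTS validation, titrated compounds were tested against 1.25 nM PFK with 0.1 mM ATP and 0.5 mM F6P. Percent activity came from controls lacking or containing enzyme.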
Background: In qHTS, concentration-response curves come from the screen itself.

Assay [2] relates to AA1029. As to the kind of experiment: qHTS profiling for inhibitors of Plasmodium falciparum proliferation (AID 504749). Also: nearly all actives have a fitted effect of over 60% in size. Also: potency is read from the fitted curve at half-maximal effect. To be noted: P. falciparum in erythrocytes, SYBR Green DNA, 72 h; series mostly up to 28.7 µM. The procedure, abridged: (§1)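 SYBR Green fluorescence of parasite DNA, read after lysis and overnight dark incubation, measured growth over 72 h in erythrocyte culture at 0.3% parasitemia and 2.5% hematocrit. Data normalised to DMSO and 0.29 uM artemisinin, with plate-drift correction.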

The subject of assay [3] is AS120. The assay is described as above. The note with it: P. falciparum in erythrocytes, SYBR Green DNA, 72 h; series mostly up to 28.7 µM. The method, boiled down:
as §1

Assay [4] deals with ATS189. The assay is described as above. To be noted: P. falciparum in erythrocytes, SYBR Green DNA, 72 h; series mostly up to 28.7 µM. The procedure, abridged:
as §1

In assay [5] the test system is ATS95. The assay is described as above. To be noted: P. falciparum in erythrocytes, SYBR Green DNA, 72 h; series mostly up to 28.7 µM. The method, boiled down: as §1
The subject of assay [6] is CP215. Described as above. The note with it: P. falciparum in erythrocytes, SYBR Green DNA, 72 h; series mostly up to 28.7 µM. The procedure, abridged: as §1
Assay [7] concerns CP238. The assay is described as above. The note with it: P. falciparum in erythrocytes, SYBR Green DNA, 72 h; series mostly up to 28.7 µM. The procedure, abridged:
as §1

Assay [8] deals with CP247. Described as above. The note with it: P. falciparum in erythrocytes, SYBR Green DNA, 72 h; series mostly up to 28.7 µM. The method, boiled down:
as §1

For assay [9], the system named is CP265. The assay is described as above. To be noted: P. falciparum in erythrocytes, SYBR Green DNA, 72 h; series mostly up to 28.7 µM. The procedure, abridged:
as §1

Assay [10] concerns CP266. The assay is described as above. To be noted: P. falciparum in erythrocytes, SYBR Green DNA, 72 h; series mostly up to 28.7 µM. The method, boiled down: as §1
Assay [11] has as its system CP269. Described as above. To be noted: P. falciparum in erythrocytes, SYBR Green DNA, 72 h; series mostly up to 28.7 µM. The method, boiled down:
as §1

In assay [12] the test system is CP286. The description is as above. The note with it: P. falciparum in erythrocytes, SYBR Green DNA, 72 h; series mostly up to 28.7 µM. The method, boiled down:
as §1

Assay [13] deals with FAB9. Described as above. To be noted: P. falciparum in erythrocytes, SYBR Green DNA, 72 h; series mostly up to 28.7 µM. The method, boiled down:
as §1

The subject of assay [14] is HB3. Described as above. To be noted: P. falciparum in erythrocytes, SYBR Green DNA, 72 h; series mostly up to 28.7 µM. The procedure, abridged: as §1
In assay [15] the test system is PAD. Described as above. The note with it: P. falciparum in erythrocytes, SYBR Green DNA, 72 h; series mostly up to 28.7 µM. The procedure, abridged:
as §1

In assay [16] the test system is PC15. The assay is described as above. To be noted: P. falciparum in erythrocytes, SYBR Green DNA, 72 h; series mostly up to 28.7 µM. The procedure, abridged: as §1
Assay [17] has as its system PC49. Described as above. To be noted: P. falciparum in erythrocytes, SYBR Green DNA, 72 h; series mostly up to 28.7 µM. The method, boiled down:
as §1

For assay [18], the system named is TAB113. Described as above. The note with it: P. falciparum in erythrocytes, SYBR Green DNA, 72 h; series mostly up to 28.7 µM. The procedure, abridged: as §1
Assay [19] has as its system TAB165. The assay is described as above. The note with it: P. falciparum in erythrocytes, SYBR Green DNA, 72 h; series mostly up to 28.7 µM. The method, boiled down:
as §1

Assay [20] deals with 3',5'-cyclic-AMP phosphodiesterase 4B (Homo sapiens) (UniProt Q07343). The experiment in a line: qHTS Assay for Inhibitors of PDE-IV (AID 607; active = well fitted activation curve with a large enough effect in the main read-out, with a control signal flat, not every such curve was filed as active). The note with it: HEK293 ACTOne CNG channel cells, membrane potential fluorescence; series mostly up to 22.9 µM. The procedure, abridged: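 HEK293 ACTOne cells with CNG channel (1000/well), endogenous PDE4; membrane potential dye, compounds up to 22.9 uM final. Fluorescence Ex 535/Em 590; RO 20-1724 (100 uM final) as reference.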
3',5'-cyclic-AMP phosphodiesterase 4B (Homo sapiens), sequence (Q07343 whole entry, looked up): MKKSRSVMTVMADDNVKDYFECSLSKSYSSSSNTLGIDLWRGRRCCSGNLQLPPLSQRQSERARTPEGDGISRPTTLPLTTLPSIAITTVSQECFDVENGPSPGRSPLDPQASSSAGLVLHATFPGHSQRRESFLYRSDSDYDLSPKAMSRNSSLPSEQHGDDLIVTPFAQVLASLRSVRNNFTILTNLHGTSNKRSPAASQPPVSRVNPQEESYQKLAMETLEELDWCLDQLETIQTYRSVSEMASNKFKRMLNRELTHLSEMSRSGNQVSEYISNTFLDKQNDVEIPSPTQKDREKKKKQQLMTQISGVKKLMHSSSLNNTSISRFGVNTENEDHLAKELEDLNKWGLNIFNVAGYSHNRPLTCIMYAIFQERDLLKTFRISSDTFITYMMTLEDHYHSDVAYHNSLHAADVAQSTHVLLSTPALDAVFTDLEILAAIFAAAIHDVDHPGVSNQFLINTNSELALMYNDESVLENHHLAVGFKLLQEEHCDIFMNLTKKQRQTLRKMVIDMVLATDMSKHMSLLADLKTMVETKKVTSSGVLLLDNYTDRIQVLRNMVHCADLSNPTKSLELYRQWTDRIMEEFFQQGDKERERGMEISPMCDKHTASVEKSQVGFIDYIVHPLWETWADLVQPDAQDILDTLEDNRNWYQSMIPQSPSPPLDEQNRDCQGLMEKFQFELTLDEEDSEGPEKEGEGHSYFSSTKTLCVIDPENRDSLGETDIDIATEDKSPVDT

ATP-dependent 6-phosphofructokinase (Trypanosoma brucei brucei), sequence (O15648 whole entry, looked up): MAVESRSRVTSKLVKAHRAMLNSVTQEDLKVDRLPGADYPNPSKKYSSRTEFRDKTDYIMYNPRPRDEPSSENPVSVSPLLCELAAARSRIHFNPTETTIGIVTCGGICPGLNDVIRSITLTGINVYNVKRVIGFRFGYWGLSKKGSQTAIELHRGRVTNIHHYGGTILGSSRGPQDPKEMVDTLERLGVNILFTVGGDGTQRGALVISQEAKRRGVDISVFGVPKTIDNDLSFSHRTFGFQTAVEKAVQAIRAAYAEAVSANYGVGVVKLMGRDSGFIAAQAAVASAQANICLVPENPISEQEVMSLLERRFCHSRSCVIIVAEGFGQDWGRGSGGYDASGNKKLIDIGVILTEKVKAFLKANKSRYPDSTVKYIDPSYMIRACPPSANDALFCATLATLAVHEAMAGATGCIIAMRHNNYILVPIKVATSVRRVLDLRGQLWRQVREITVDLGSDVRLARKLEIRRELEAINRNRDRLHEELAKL

With `CN(C)CCCCCCN(C)C`, in [1], the compound was called inactive. The Potency result in assay [2], in [3], in assay [4], in assay [5], in [6] and in assay [7] was “inactive” each time. For the same compound, the Potency result in assay [8], in assay [9], in [10], in [11], in assay [12] and in assay [13] was “inactive” in each case. The Potency result in [14], in [15], in assay [16], in [17], in [18] and in assay [19] was “inactive” in each case.

In the case of `S=C1NC=NC2N=CNC12` (centres undefined), in [1], the result was inactive. For the same compound, the Potency result in assay [2], in assay [3], in [4], in assay [5], in assay [7] and in assay [8] was “inactive” in each case. Moreover, the Potency result in assay [9], in assay [12], in [13], in assay [14], in assay [15] and in assay [16] was “inactive” each time. Moreover, the Potency result in assay [17], in assay [18] and in [19] was “inactive” throughout. Besides, in assay [10], the Potency was 10.7 µM (active).

As to `Nc1nc(Cl)nc2c1ncn2C1CC(O)C(CO)O1` (centres undefined), the Potency result in assay [6], in [10] and in [11] was “inactive” each time.

`COc1c2ccoc2cc2oc(=O)ccc12`: the Potency entry in assay [20] was “inactive”.

For `C1OCOCO1`, the compound was called inactive in assay [1]. In addition, the Potency result in assay [2], in [3], in [4], in assay [5], in assay [6] and in assay [7] was “inactive” throughout. For the same compound, the Potency result in assay [8], in [9], in assay [10], in assay [11], in [12] and in [13] was “inactive” in each case. Also, the Potency result in assay [14], in [15], in assay [16], in assay [17], in [18] and in [19] was “inactive” each time.

For `CC1(C)S[C@@H]2[C@H](NC(=O)COc3ccccc3)C(=O)N2[C@H]1C(=O)O`, in assay [1], the result was inactive. In addition, the Potency result in assay [2], in [3], in assay [4], in assay [5], in assay [6] and in [7] was “inactive” in each case. Moreover, the Potency entry in assay [8], in [9], in assay [10], in assay [11], in [12] and in assay [13] was “inactive” each time. The Potency result in assay [14], in assay [15], in assay [16], in assay [17], in [18] and in assay [19] was “inactive” in each case.

In the case of `COc1ccc2[nH]cc(CCNc3nc(-c4c(C)noc4C)nc4ccccc34)c2c1`, in assay [20], the Potency result is “inactive”.

`COc1ccc2[nH]cc(CCNc3nc(-c4ccccc4OC)nc4ccccc34)c2c1`: in assay [20], the Potency entry was “inactive”.

In the case of `COc1ccc2[nH]cc(CCNc3ncncc3-c3ccccc3C(F)(F)F)c2c1`, the Potency entry in assay [20] is “inactive”.

Take `CC(C)(CO)C(O)C(=O)NCCCC(=O)O` (centres undefined): the Potency entry in assay [2], in [5], in assay [13], in assay [14], in assay [15] and in [16] was “inactive” throughout. For the same compound, the Potency entry in [17] and in [18] was “inactive” throughout. Moreover, the Potency is 0.0071 µM (active) in [3]; 2.82 µM (active) in assay [4]; 12 µM (active) in [6]; 17.8 µM (active) in assay [7]; 0.0112 µM (active) in assay [8]; 0.0141 µM (active) in assay [9]. Also, the Potency in assay [11] is 16.9 µM (active); in assay [12], 10 µM (active); in assay [19], 0.0398 µM (active).

Consider `c1ccc2c(NCCN3CCOCC3)nc(-c3ccc4c(c3)OCO4)nc2c1`, for which the Potency result in assay [20] was “inactive”.
